ChEMBL document CHEMBL3988442, “University of Dundee, Small-Polar-MMV Screening Library” (2021)

Key:
[1] = biological target: T1, Aspartate--tRNA(Asp/Asn) ligase (Mycobacterium tuberculosis (strain ATCC 25618 / H37Rv)) (UniProt P9WFW3); experiment: Assay for Asp RNA synthetase-1 from Mycobacterium tuberculosis; type: functional; parameters: scale not given: direction of the effect not stated beside the values; settings: 30 µM; also: in the data most compounds retested in dose-response had high values
T1 sequence (whole entry): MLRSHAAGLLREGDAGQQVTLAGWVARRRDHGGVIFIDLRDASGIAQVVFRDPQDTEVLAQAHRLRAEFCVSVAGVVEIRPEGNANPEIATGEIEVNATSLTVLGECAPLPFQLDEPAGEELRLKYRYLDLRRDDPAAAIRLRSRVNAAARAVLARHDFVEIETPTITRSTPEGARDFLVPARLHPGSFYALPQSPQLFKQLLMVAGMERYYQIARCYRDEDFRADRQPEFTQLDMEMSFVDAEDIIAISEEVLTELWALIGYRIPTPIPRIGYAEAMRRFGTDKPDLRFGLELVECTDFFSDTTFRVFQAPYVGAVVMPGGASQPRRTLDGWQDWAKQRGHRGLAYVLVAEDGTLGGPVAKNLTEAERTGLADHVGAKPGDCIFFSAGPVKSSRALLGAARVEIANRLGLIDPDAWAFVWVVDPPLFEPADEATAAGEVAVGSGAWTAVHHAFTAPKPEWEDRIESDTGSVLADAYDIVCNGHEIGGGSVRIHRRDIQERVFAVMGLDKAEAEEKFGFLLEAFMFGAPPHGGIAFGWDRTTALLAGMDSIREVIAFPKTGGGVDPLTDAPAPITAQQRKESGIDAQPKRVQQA

[2] = biological target: Shiga toxin 2 (Escherichia coli O157:H7) (UniProt P09385+P09386); experiment: E. coli 0.157:H7 Shiga Toxin SOP - stx2 screening assay; type: functional; parameters: scale not given: direction of the effect not stated beside the values; settings: 30 µM

SMILES	Percent Effect [1]	Percent Effect [2]
CCC(C)(NCC(=O)Nc1nc(C)cs1)c1nc(C)cs1 (centres undefined)	2.89%	-28.4%
CCn1nc(C)c2ncnc(NCCCN3CCOCC3)c21	-3.37%	-33.6%
O=C(NCCOc1ccc(F)c(F)c1)NCc1cccc(CO)c1	0.257%	-6.88%
COc1ccc(-c2nccnc2C2CCN(C(C)=O)CC2)cc1	0.0149%	12%
O=C1[C@H]2CC[C@H](CN(S(=O)(=O)c3ccccc3)C2)N1Cc1cscn1	1.23%	-25.8%
Cc1nc(C(=O)N2CCCC(c3cccc(-n4ccnc4)n3)C2)co1 (centres undefined)	-0.67%	3.79%
CN1CCN(CC2CC2)C(=O)c2cnc(N3CC[C@@H](O)C3)nc21	3.75%	-9.73%
CCc1noc(C(C)N2CCN(c3ccc(C#N)cc3F)CC2)n1 (centres undefined)	1.23%	8.4%
CC1CCN(C(=O)c2cccc3ncccc23)CC1	-1.51%	5.74%
CCc1nc(CN2CCOC(Cn3nc(C)nc3C)C2)no1 (centres undefined)	3.17%	28.4%
COC(=O)C(C)(C)NC(=O)C1CC(=O)N(C2CCCC2)C1 (centres undefined)	0.137%	-3.28%
CC(=O)c1cccc(OCCCC(=O)NCC2CCCN2C)c1 (centres undefined)	-2.48%	-4.3%
CSCC(CCO)NC(=O)Nc1cc(C)ccc1C (centres undefined)	6.04%	-16.3%
COCC1CC2(CCN(C(=O)c3ccc(OC)c(Cl)c3)CC2)CO1 (centres undefined)	0.918%	-4.71%
Cc1cc(C(C)NC(=O)N2CCC(n3cncn3)CC2)c(C)s1 (centres undefined)	0.6%	6.48%
COc1ccc(OC)c(CCNC(=O)NC(C)Cn2ccnc2)c1 (centres undefined)	-6.68%	31%
Cc1nnc(NC(=O)NCc2ccc(N3CCN(C)CC3)nc2)s1	3.74%	24.2%
